Inconclusive results are not listed. Unmarked numbers belong to inactive results. Calls of active or inactive are those of the source. Calls follow the shape of the full dose curve.
Molecular target: Retinoic acid receptor RXR-alpha (Homo sapiens) (UniProt P19793)
Assay: qHTS assay to identify small molecule agonists of the RXR signaling pathway (AID 1159527); also: nearly all actives have a fitted effect of over 35% in size
Conditions: HEK293T RXRa-UAS-bla, beta-lactamase ratio, 16 h; series mostly up to 76.8 µM; activation: at the top concentration
Description: U.S. Tox21 Program National Center for Advancing Translational Sciences [NCATS] NIH Chemical Genomics Center [NCGC] U.S. Environmental Protection Agency [EPA] National Institutes of Environmental Health Sciences [NIEHS] National Toxicology Program [NTP] U.S. Food and Drug Administration [FDA] Tox21 Assay Overview: The Retinoid X receptor (RXR), a nuclear hormone receptor expressed in liver, spleen, placenta, epidermis, central nervous system. These receptors are able to form homo and heterodimers with other nuclear receptors and due to this heterodimerizing ability, RXR functions as master regulators producing diverse physiological effects. Three subtypes of RXR exist; alpha, beta and gamma. Retinoid X receptor alpha (RXR-alpha) has potential roles in metabolic signaling pathways, skin alopecia, dermal cysts, cardiac development, insulin sensitization etc. Therefore screening environmental chemicals on RXR-alpha signaling can be used for the studies focused on such therapeutic applications. For quantification of RXR-alpha ligands signaling, GeneBLAzer RXR alpha-UAS-bla HEK 293T (Life Technologies, Carlsbad, CA) cells containing a beta-lactamase reporter-gene under control of Retinoid X receptor-alpha response element were used to screen Tox21 10K library.
Tox21 Assay Protocol Summary: RXR-alpha HEK 293T cells were dispensed at 2,000 cells/6 uL of assay medium containing 2% charcoal-stripped FBS using a Multidrop Combi (ThermoFisher Scientific, Waltham, MA) dispenser. The assay was performed in black wall/clear-bottom 1536-well plates (Greiner Bio-One North America Inc. Monroe, NC). 9-cis retinoic acid was used as a positive control in the agonist mode screen. After the assay plates were incubated at 37 C and 5% CO2 for 5 hr, 23 nL of compounds dissolved in DMSO, positive controls or DMSO only were transferred to the assay plate by a Pintool station (Kalypsys, San Diego, CA). The assay plates were incubated at 37 C and 5% CO2 for 16 hr. One uL of LiveBLAzer B/G FRET substrate (Life Technologies) was added using a Flying Reagent Dispenser (Aurora Discovery, San Diego, CA) and the plates were incubated at room temperature for 2 hr. Fluorescence intensity (405 nm excitation, 460/530 nm emission) was measured using an Envision plate reader (PerkinElmer, Shelton, CT).
% is scaled to controls: 0 for no effect and ±100 for the full control effect; potency is read from the fitted curve at half-maximal effect.

Retinoic acid receptor RXR-alpha (Homo sapiens), sequence (P19793 whole entry, looked up): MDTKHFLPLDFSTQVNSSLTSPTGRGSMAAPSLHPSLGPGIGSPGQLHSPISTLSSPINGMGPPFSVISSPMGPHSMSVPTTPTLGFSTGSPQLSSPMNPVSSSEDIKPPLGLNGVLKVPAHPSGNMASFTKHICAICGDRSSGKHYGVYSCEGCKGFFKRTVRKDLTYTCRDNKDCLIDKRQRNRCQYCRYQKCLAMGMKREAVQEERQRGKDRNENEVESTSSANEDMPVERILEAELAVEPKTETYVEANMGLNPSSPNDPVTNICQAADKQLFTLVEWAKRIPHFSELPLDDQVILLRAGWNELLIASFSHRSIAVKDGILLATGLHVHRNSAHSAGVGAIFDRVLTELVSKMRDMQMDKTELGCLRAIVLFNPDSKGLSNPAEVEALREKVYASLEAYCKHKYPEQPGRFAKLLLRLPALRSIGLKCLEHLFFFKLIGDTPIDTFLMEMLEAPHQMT

| Structure (SMILES) | activation | Potency |
| --- | --- | --- |
| CC(=O)N(CC(O)CO)c1c(I)c(C(=O)NCC(O)CO)c(I)c(C(=O)NCC(O)CO)c1I (stereo not given) | 7.23% [at 35.3 µM] |  |
| COc1cc(C=O)ccc1OC(=O)C(C)C | -15.2% |  |
| COCCOCCOCCOC | 1.97% |  |
| CC(=O)c1ccc2c(c1)CCCC2 | 3.49% |  |
| CC(C)(c1ccc(Oc2ccc3c(c2)C(=O)OC3=O)cc1)c1ccc(Oc2ccc3c(c2)C(=O)OC3=O)cc1 |  | 13.7 µM (active) |
| CCC(=O)OCCC(C)CCC=C(C)C (stereo not given) | 6.29% |  |
| O=P(O)(O)OCC(O)CO (stereo not given) | 4.52% [at 35.3 µM] |  |
| C=C(C)C(=O)OC | 3.65% |  |
| C=CCOc1c(Br)cc(C(C)(C)c2cc(Br)c(OCC=C)c(Br)c2)cc1Br | 0.204% [at 35.3 µM] |  |
| CC(C)C(=O)Nc1cccc(C(F)(F)F)c1 | 4.27% [at 35.3 µM] |  |
| CC(=O)Nc1ccc(C)cc1 | -19% |  |
| C=CCOc1cc(Cl)ccc1C(=O)NCCN(CC)CC | -1.11% [at 35.3 µM] |  |
| COc1ccc(/C=N/NC(=O)c2ccncc2)cc1OC | 0.52% [at 35.3 µM] |  |
| CCCCC[Si](OCC)(OCC)OCC | -1.61% |  |
| CCCCCCCCCCCCCCCCCCN(C)C | -0.0122% [at 35.3 µM] |  |
| O=C(O)c1ccccc1C(=O)Nc1ccc(S(=O)(=O)Nc2nccs2)cc1 | 5.82% [at 35.3 µM] |  |
| CCS(=O)(=O)CCn1c([N+](=O)[O-])cnc1C | 5.03% [at 35.3 µM] |  |
| CC(=O)OCCCc1ccccc1 | -5.25% |  |
| C=CCOc1c(Br)cc(Br)cc1Br | 4.75% |  |
| CN[C@@H]1[C@H](O)[C@H](NC)[C@H]2O[C@@]3(O)C(=O)C[C@@H](C)O[C@H]3O[C@@H]2[C@H]1O | -0.0536% [at 35.3 µM] |  |

| Structure (SMILES) | activation | Potency |
| --- | --- | --- |
| CN(C)CCOCCN(C)CCO | -7.71% |  |
| CC(=O)N1CCN(c2ccc(O)cc2)CC1 | 9.52% [at 35.3 µM] |  |
| O=c1[nH]c(=O)c2ccccc2o1 | 13.4% [at 35.3 µM] |  |
| Nc1ccc(S(=O)(=O)NC(=O)c2ccccc2)cc1 | 5.53% [at 35.3 µM] |  |
| C=C(C)C(=O)OCCCCCCOC(=O)C(=C)C | -4.28% |  |
| CO[Si](CCCS)(OC)OC | -11.8% |  |
| CC(C)(CO)[C@@H](O)C(=O)NCCCO | 0.946% [at 35.3 µM] |  |
| C[N+](C)(C)CC(O)CCl (stereo not given) | 1.14% |  |
| Nc1ccc(S(=O)(=O)Nc2ccccn2)cc1 | 8.31% [at 35.3 µM] |  |
| CCCCC(CC)C(=O)OC(C)C (stereo not given) | 6.34% |  |
| CCC(C)(CCC(C)C)C(=O)[O-].CCC(C)(CCC(C)C)C(=O)[O-].[Zn+2] (stereo not given) | 0.713% |  |
| CC(C)CCCCCCOC(=O)C1CCCCC1C(=O)OCCCCCCC(C)C (stereo not given) | -5.22% |  |
| O=C(Nc1cccc(C2=NCCN2)c1)Nc1cccc(C2=NCCN2)c1 | 1.97% [at 15.8 µM] |  |
| Cc1nc([N+](=O)[O-])cn1-c1ccc([N+](=O)[O-])cc1 | -0.449% [at 35.3 µM] |  |
| CCCOC(=O)CCCCC(=O)OCCC | 4.33% |  |
| CCCCCCCCCCCCCC(=O)OC | 13.2% |  |
| CC(=O)c1ccc(OCC(=O)N2CCCCC2)cc1 | 1.63% [at 35.3 µM] |  |
| O=C(O)Cc1cccc(-c2cc(CCCCCCc3ccc(O[C@H]4O[C@H](CO)[C@@H](O)[C@H](O)[C@@H]4O)c(-c4cccc(CC(=O)O)c4)c3)ccc2O[C@H]2O[C@H](CO)[C@@H](O)[C@H](O)[C@@H]2O)c1 | 6.74% [at 0.29 µM] |  |
| COc1cc([N+](=O)[O-])ccc1N | -7.91% |  |
| COc1cccc2sc(N)nc12 | 2.19% |  |

Reference: PubChem BioAssay (Tox21)
